aSyn 5UTR act – Activators via SNCA 5'UTR binding, MLPCN; alpha-synuclein 5'UTR reporter, activators screen; activity score, % (tested at 7.5 µM), hits read low; 300,000 tested, 7.1% active; AID 1814, 2009; in the data active = activity score below about -60%
Starred values were filed as active, the others as inactive. Not all results are given here.

For CN(C)c1ccc(N=Nc2ccc(C(=O)O)cc2)cc1 the results were aSyn 5UTR act 64.0.
CC(=O)c1cccc(NC(=S)NC(=O)c2ccccc2)c1 was read as aSyn 5UTR act -140.6*.
O=c1c2cc(N3CCOCC3)ccc2[nH]c(=S)n1Cc1ccc(Cl)cc1 was read as aSyn 5UTR act -121.5*.
c1ccc2c(Nc3ccc4c(c3)OCCO4)c3c(nc2c1)CCCC3 was read as aSyn 5UTR act -82.0*.
CCCS/C(N)=N/N=C/c1cc(C)ccc1O was read as aSyn 5UTR act -137.5*.
`Cc1ccc(NC(=O)Nc2cccc(C)n2)c(C)c1` gave aSyn 5UTR act -103.8*.
`O=C1/C(=C/N(C(=O)c2ccco2)c2ccc(Br)cc2)Sc2ccccc21` gave aSyn 5UTR act -241.2*.
Screening NC(=O)c1ccccc1OCCOc1ccc(Br)cc1 returned aSyn 5UTR act -62.9*.
`C/C(=N\O)c1sc(-c2ccccc2)nc1C` gave aSyn 5UTR act -139.6*.
`O=C(Nc1nccs1)c1ccc(-c2ccc(F)c(Cl)c2)o1` gave aSyn 5UTR act -150.7*.
`O=C(CC(Nc1ccc(Cl)cc1)C(=O)O)c1ccccc1` (stereo not given) gave aSyn 5UTR act -68.6*.
For O=C(N/N=C/C=C\c1ccco1)c1cccs1 the results were aSyn 5UTR act -151.9*.
For O=C1CCCCC1Sc1nnc(Nc2ccccc2)s1 (stereo not given) the results were aSyn 5UTR act -126.8*.
Screening O=C(Nc1nccs1)c1ccc(-c2ccc(Cl)cc2Cl)o1 returned aSyn 5UTR act -149.2*.
Screening CCCCSc1nsc(NC(C)=O)n1 returned aSyn 5UTR act -134.7*.
`CCOC(=O)C1=C(c2ccccc2)O/C(=C(/C#N)C(F)(F)F)S1` gave aSyn 5UTR act -63.5*.
For CC(=O)Nc1cccc(C(=O)/C=C/c2ccc(N(C)C)cc2)c1 the results were aSyn 5UTR act -71.3*.
Clc1nc2ccccc2cc1-c1nnn(-c2ccccc2)n1 was read as aSyn 5UTR act -160.3*.
Screening O=C(N/N=C/c1ccc(N2CCOCC2)cc1)c1cccs1 returned aSyn 5UTR act -178.6*.
Screening CCN(CC)S(=O)(=O)c1cccc(-c2nnc(SCc3nc4ccccc4s3)o2)c1 returned aSyn 5UTR act -113.0*.
Screening CC(=O)Nc1cccc(-c2csc(Nc3cc(C)ccn3)n2)c1 returned aSyn 5UTR act -63.1*.
For COC(=O)Cc1csc(Nc2ccc(Cl)cc2)n1 the results were aSyn 5UTR act -67.7*.
Screening O=C(CC(=O)c1ccccc1)Nc1ccc2c(c1)OCCO2 returned aSyn 5UTR act -119.3*.
`Cc1ccc(C(=O)Nc2ccc(-c3csc(C)n3)cc2)cc1` gave aSyn 5UTR act -137.6*.
Oc1c(N=NC(=S)Nc2ccccc2F)c2ccccc2n1Cc1ccccc1F was read as aSyn 5UTR act 86.8.
`COc1ccccc1-n1cnc2sc(-c3ccccc3)cc2c1=O` gave aSyn 5UTR act -142.3*.
For Fc1ccc(CSc2nnc(-c3cccnc3)o2)cc1 the results were aSyn 5UTR act -64.9*.
`O=c1/c(=C\c2cccnc2)sc2nc3ccccc3n12` gave aSyn 5UTR act -107.3*.
For C=CCn1c(C)csc1=Nc1ccc(C(C)=O)cc1 the results were aSyn 5UTR act -98.9*.
For Cc1cc(C)cc(-c2nc(-c3ccncc3)no2)c1 the results were aSyn 5UTR act -149.2*.
For CC(C)C1CC(=O)NC(SCC(=O)Nc2ccc(Br)cc2)=C1C#N (stereo not given) the results were aSyn 5UTR act -74.2*.
`Fc1cc2[nH]c(=S)[nH]c2cc1Cl` gave aSyn 5UTR act 41.8.
`CCCN1C(=O)S/C(=C/c2ccc(N3CCOCC3)o2)C1=O` gave aSyn 5UTR act -82.6*.
For CC(C)(C)c1ccc(C(=O)NCCOc2ccccc2F)cc1 the results were aSyn 5UTR act 77.5.
Cc1cccc(NC(=S)NC(=O)c2cccs2)n1 was read as aSyn 5UTR act -139.6*.
Screening C#CCn1cccc(C(=O)Nc2ccc(OC)cc2)c1=O returned aSyn 5UTR act -63.5*.
`Fc1cccc(NCc2cn3ccccc3n2)c1` gave aSyn 5UTR act -97.0*.
For Cc1cccc2sc(NNC(=O)c3ccc(S(=O)(=O)N4CC(C)CC(C)C4)cc3)nc12 (stereo not given) the results were aSyn 5UTR act 81.5.
O=C(CSc1nnc(COc2ccc(Cl)cc2)o1)N1c2ccccc2CCc2ccccc21 was read as aSyn 5UTR act 59.9.
For O=C(Nc1ccc2c(c1)oc1ccccc12)c1cccnc1 the results were aSyn 5UTR act -190.2*.
`Clc1ccccc1CSc1cc2c(nn1)-c1ccccc1CC2` gave aSyn 5UTR act -132.1*.
Screening O=C(Nc1ncc([N+](=O)[O-])s1)c1ccccc1Br returned aSyn 5UTR act -126.3*.
`N#C/C(=N\Nc1ccc(Cl)cc1)C(=N)N1CCCCC1` gave aSyn 5UTR act -101.4*.
`O=C(CCc1ccncc1)NC1CCCc2c1cnn2-c1cc(F)cc(F)c1` (stereo not given) gave aSyn 5UTR act 78.7.
CC(C)(C)NC(=O)CSc1nc(-c2ccc(F)cc2)cs1 was read as aSyn 5UTR act -180.8*.
`Cc1c(C(=O)N/N=C/c2ccc(Cl)cc2)[nH]c2ccc(Cl)cc12` gave aSyn 5UTR act -122.3*.
For O=[N+]([O-])c1ccc(Cc2nnc(-c3ccccc3Cl)o2)cc1 the results were aSyn 5UTR act -171.9*.
`CC(=O)NC(=S)Nc1ccc(-c2nc3ccc(C)cc3s2)cc1` gave aSyn 5UTR act -271.7*.
`O=C(NCCc1ccccc1)c1coc(=O)c(Br)c1` gave aSyn 5UTR act -77.0*.
Screening O=C(N/N=C\c1c(O)ccc2ccccc12)c1ccc(O)cc1 returned aSyn 5UTR act 75.3.
O=C(Cc1ccc(N2CCNC2=O)cc1)N1CCCC(Nc2cccc(F)c2)C1 (stereo not given) was read as aSyn 5UTR act 63.8.
CC(C)n1nnc(-c2ccc(OCc3ccccc3F)cc2)n1 was read as aSyn 5UTR act -99.7*.
For Cc1ccccc1OCCCCn1cnc2ccccc21 the results were aSyn 5UTR act -83.4*.
For Cc1c(C(=O)N/N=C/C(C)C)[nH]c2c([N+](=O)[O-])cccc12 the results were aSyn 5UTR act 68.0.
O=C(Nc1ccc(Cl)cc1)C1=Cc2ccccc2OC1 was read as aSyn 5UTR act -149.9*.
For CCOC(=O)c1sc(NC(=O)c2ccc(C)o2)nc1C the results were aSyn 5UTR act -287.0*.
CCC(=O)NC(c1ccc(Cl)cc1Cl)c1ccc2cccnc2c1O (stereo not given) was read as aSyn 5UTR act 75.3.
For COc1ccccc1CCC(=O)Nc1ncc(C)s1 the results were aSyn 5UTR act -82.5*.
Screening CCOC(=O)C1(Cc2cccc(OC)c2)CCCN(C(=O)CNC(C)=O)C1 (stereo not given) returned aSyn 5UTR act -114.9*.
c1ccc2[nH]c(-c3cscn3)nc2c1 was read as aSyn 5UTR act -99.0*.
For Cc1noc(C)c1-c1nnc(-c2ccc(C(F)(F)F)cc2)o1 the results were aSyn 5UTR act -65.6*.
Screening CN(C)c1ccc(/C=C2\CCCc3c2nc2ccccc2c3C(=O)O)cc1 returned aSyn 5UTR act -120.6*.
`C/C(CC(C)C)=N\NS(=O)(=O)c1ccc(C)c([N+](=O)[O-])c1` gave aSyn 5UTR act 50.7.
CC1=NN(c2ccccc2)C(=O)/C1=C\c1cc(C)n(-c2ccccc2)c1C was read as aSyn 5UTR act -81.8*.
